Data on 17 compounds can be found in PubChem BioAssay.

A word on the inhibition: it is the drop in the measured response relative to a control, in per cent.

A number with no mark means an inactive call. The rule behind the calls is not given here.

Sequence of Pantothenate synthetase (Mycobacterium tuberculosis (strain ATCC 25618 / H37Rv)) (P9WIL5 whole entry, looked up): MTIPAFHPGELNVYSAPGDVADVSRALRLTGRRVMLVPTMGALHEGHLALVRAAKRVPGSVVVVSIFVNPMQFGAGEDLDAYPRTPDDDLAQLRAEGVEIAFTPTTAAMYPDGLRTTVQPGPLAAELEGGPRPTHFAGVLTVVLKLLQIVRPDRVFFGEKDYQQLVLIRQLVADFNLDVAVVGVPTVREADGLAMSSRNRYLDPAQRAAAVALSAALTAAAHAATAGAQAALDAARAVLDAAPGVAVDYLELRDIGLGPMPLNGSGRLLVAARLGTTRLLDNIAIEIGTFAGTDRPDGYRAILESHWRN

The assay addresses Pantothenate synthetase (Mycobacterium tuberculosis (strain ATCC 25618 / H37Rv)) (UniProt P9WIL5). The experiment in a line: Recombinant Mtb pantothenate synthetase (PanC) inhibitors, coupled enzyme, confirmatory (AID 375).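 Note: 0% = full reaction with vehicle and 100% = no enzyme background.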 The following applies: coupled enzyme assay; at 10 µM, stronger effect = higher value.
As to `CC1(C)CC(=O)CC(C)(C)N1OC(=O)c1ccccn1`, the inhibition was 0%.
For `CCOC(=O)Cn1nnnc1CN(Cc1ccc(OC)cc1)Cc1cc2cc(C)ccc2[nH]c1=O` the value was 1%.
Turning to `CC1CCN(C(=O)c2ccc(C(=O)N3CCC(C)CC3)cc2)CC1`, the inhibition was 0%.
As to `O=c1c2cc(N3CCOCC3)ccc2[nH]c(=S)n1CCCN1CCCC1`, the inhibition was 13%.
Next, `COc1ccc(C2CC(c3ccc(Cl)cc3)Nc3nc(NC(=O)c4ccco4)nn32)cc1` (configuration not stated): 4%; `CCc1nnc(NC(=O)c2ccc(COc3ccccc3)o2)s1`: 6%.
For `Nc1nnc(-c2cn(-c3ccccc3)nc2-c2ccccc2)o1` the value was 0%.
With `CCOc1ccc(N(C(C)=O)C2C=CS(=O)(=O)C2)cc1` (configuration not stated), the inhibition was 0%.
For `Cc1c(C#N)sc2nc(-c3ccccc3)nc(N3CCCC3)c12` the value was 0%.
For `CCOC(=O)N1CCN(C(=O)CN(c2ccc(C)cc2)S(=O)(=O)c2c(C)noc2C)CC1` the value was 0%; for `CC(C)(C)C1=Nn2c(nnc2-c2n[nH]c3c2CCC3)SC1`, 8%; for `CSc1ccccc1NC(=O)c1c(Br)cnn1C`, 0%.
With `CCNc1nc(NC(C)C)nc(N(C#N)CCOc2ccc(Cl)cc2Cl)n1`, the inhibition was 7%.
`O=C(CN1CCN(c2nc(-c3ccc(F)cc3)cs2)CC1)NCc1ccc2c(c1)OCO2`: the inhibition is 5%.
For `Cc1nc2cc(NC(=O)N3CC4(C)CC3CC(C)(C)C4)ccc2n1C` (configuration not stated) the value was 8%; for `CC(=O)O[C@H]1CSC[C@H]1NC(=O)c1ccccc1`, 0%; for `CCOC(=O)N1CCN(C(=O)CSc2ncnc3ccccc23)CC1`, 0%.
